Test results: PubChem BioAssay (EPA / NIEHS)
The source holds several records for some structures; these can differ, active in one and inactive in another. Activity calls are given as the source filed them. The calls were made as follows: active = hit-call score of the fitted dose curve at least 0.9, where 1 is the maximum; inactive = score below 0.9.

assay: ATG_Oct_MLP_CIS: Attagene CIS-FACTORIAL HepG2 Assay for human Octamer-Binding Transcription Factor (Oct) (AID 2282993); settings: HepG2 Attagene cis-factorial Oct reporter, mRNA; actives raise or lower the signal
Experimental: ATG_CIS is a cell-based, multiplexed-readout assay that uses HepG2, a human liver cell line, with measurements taken at 24 hours after chemical dosing in a 24-well plate.ATG_Oct_MLP_CIS is one of 52 assay component(s) measured or calculated from the ATG_CIS assay. It is designed to make measurements of mRNA induction, a form of inducible reporter, as detected with fluorescence intensity signals by Reverse transcription polymerase chain reaction (RT-PCR) and Capillary electrophoresis technology.Data from the assay component ATG_Oct_MLP_CIS was analyzed into 1 assay endpoint. This assay endpoint, ATG_Oct_MLP_CIS, was analyzed with bidirectional fitting relative to DMSO as the negative control and baseline of activity. Using a type of inducible reporter, measures of mRNA for gain or loss-of-signal activity can be used to understand the reporter gene at the transcription factor-level as they relate to the gene POU2F1. Furthermore, this assay endpoint can be referred to as a primary readout, because this assay has produced multiple assay endpoints where this one serves a reporter gene function. To generalize the intended target to other relatable targets, this assay endpoint is annotated to the dna binding intended target family, where the subfamily is POU domain protein.
Human liver HepG2 cells are transiently transfected with multiple reporter transcription units (MRTUs) in 6-well plates using FuGene 6 reagent (Roche; 3 ml FuGene/1 mg DNA). The MRTU constructs are regulated by a cis-regulating element (promoter). […] A major difference between the CIS and TRANS system is that in CIS activities of endogenous TFs are measured, whereas the TRANS assay evaluates changes in activities of exogenous, chimeric NR-Gal4 proteins. […] At the end of 24 hour incubation, total RNA was isolated using TriZol reagent (Invitrogen). The isolated RNA is then reverse-transcribed using oligo(dT) primer and Mo-MLV reverse transcriptase (Invitrogen) with DNAse I (Ambion) treatment for 30 min. The one-tenth of the produced cDNA was amplified by PCR using Taq DNA polymerase (Invitrogen) and two reporter sequence-specific primers. The PCR products were fluorescently labeled by primer extension with 6-arboxyfluorescein (6-FAM) 5'-labeled reporter sequence-specific primer (2 min at 95 C, 20 s at 68 C and 10 min at 72 C) and these products were digested with 5U of HpaI (New England Biolabs) for 2h at 37 C. The fragments were purified using Qiaquick PCR columns (Qiagen), analyzed on an ABI 3130xL genetic analyzer (Applied Biosystems) with peak positions identified by using a set of X-rhodamine (ROX)-labeled MapMarker1000 molecular weight standards (BioVentures). The raw capillary electrophoresis data was processed using Attagraph software (Attagene).

| SMILES | outcome | AC50 |
| --- | --- | --- |
| O=C(c1cc(O)c(O)c(O)c1)c1ccc(O)c(O)c1O | inactive | – |
| Brc1ccc(Oc2ccc(Br)cc2Br)cc1 | inactive | – |
| CCc1cccc(CC)c1N(COC)C(=O)CS(=O)(=O)O | inactive | – |
| Cc1cccc2c1ccc1ccccc12 | inactive | – |
| Cc1cc(C(=C2C=CC(=Nc3ccc(S(=O)(=O)O)cc3)C=C2)c2ccc(Nc3ccc(S(=O)(=O)O)cc3)cc2)cc(S(=O)(=O)O)c1N | inactive | – |
| O=C(CCCN1CCC(O)(c2ccc(Cl)cc2)CC1)c1ccc(F)cc1 | – | 47.9 µM (active) |
| O=C(F)C(F)(F)C(F)(F)C(F)(F)C(F)F | inactive | – |
| CC(C)(c1ccc(Oc2ccc(N)cc2)cc1)c1ccc(Oc2ccc(N)cc2)cc1 | inactive | – |
| C=CC(F)(F)C(F)(F)C(F)(F)C(F)(F)F | inactive | – |
| O=C(O)c1cccc(C(=O)O)n1 | inactive | – |
| CCCCCCCCCCCC[N+](C)(C)Cc1ccccc1 | inactive | 13.5 µM (active) |
| Oc1c(Cl)cc(Cl)cc1Sc1cc(Cl)cc(Cl)c1O | – | 3.57 µM (active) |
| NCCN | inactive | – |
| Cc1ccc2ccc3ccc(C)cc3c2c1 | inactive | – |
| Clc1ccc(Nc2nnc(Cc3ccncc3)c3ccccc23)cc1 | inactive | – |
| CCOC=O | inactive | – |
| FC(OC(F)(F)C(F)(F)C(F)(F)F)C(F)(F)F (stereo not given) | inactive | – |
| COC1=CC(=O)C[C@@H](C)[C@]12Oc1c(Cl)c(OC)cc(OC)c1C2=O | inactive | – |
| CCCCCCCC(OC)OC | inactive | – |

| SMILES | outcome | AC50 |
| --- | --- | --- |
| CC(=O)Nc1ccc(O)cc1 | inactive | – |
| CC(C)[C@@H]1CC[C@@H](C)C[C@H]1O | inactive | – |
| Nc1ccn([C@@H]2O[C@H](CO)[C@@H](O)C2O)c(=O)n1 (stereo not given in full) | inactive | – |
| CCN(CC)CC | inactive | – |
| c1cnc2c(c1)ccc1cccnc12 | inactive | 155 µM (active) |
| Clc1ccc2c(Cl)ccnc2c1 | inactive | – |
| CCC(C)c1ccccc1O (stereo not given) | inactive | – |
| CCCC=O | inactive | – |
| CC(O)COc1ccccc1 (stereo not given) | inactive | – |
| O=C1Cc2ccccc2N1c1c(Cl)cccc1Cl | inactive | – |
| c1ccc(CNc2ncnc3c2ncn3C2CCCCO2)cc1 (stereo not given) | inactive | – |
| NNc1nc(-c2ccc([N+](=O)[O-])cc2)cs1 | inactive | – |
| CCc1ccccc1O | inactive | – |
| OCC(F)(F)C(F)(F)C(F)(F)C(F)(F)C(F)(F)C(F)(F)C(F)(F)C(F)(F)C(F)(F)C(F)(F)C(F)(F)F | inactive | – |
| FC(F)(F)C1(F)C(F)(F)C(F)(F)C(F)(F)C1(F)F | inactive | – |
| O=C(CC(=O)C(F)(F)C(F)(F)C(F)(F)F)c1cccs1 | inactive | 9.28 µM (active) |
| CCCCCCCCCCCCCCCCCC[N+](C)(C)Cc1ccccc1 | – | 3.19 µM (active) |
| CC1COCc2cc3c(cc21)C(C)(C)C(C)C3(C)C (stereo not given) | inactive | – |
